Results as given in PubChem BioAssay (NCATS).
Where “and” joins values, the source holds several entries; their conditions need not be identical. Identical values can stand only once. Results filed as inconclusive are left out. Calls of active or inactive are those of the source. Unless noted, the call rests on the fitted dose curve; in most records, active means well fitted curve in the direction sought with a large enough effect; inconclusive means small, poorly fitted or top-dose-only effect, or another doubt; inactive means no such curve, though single readings can be large; an effect the other way counts as inactive or inconclusive.

Assays:
[1] = Cell Viability - Renal Proximal Tubule (AID 545); conditions: renal proximal tubule cells viability, primary cells of rat origin; at 91.7 µM (top of the series);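 further: cells exposed to compound for 40 hours; nearly all actives have a fitted effect of over 40% in size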
In short: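 Rat kidney proximal tubule cells, freshly isolated; 1000 cells/well, 5 hr settle, compound 40 hr 37 °C. CellTiter-Glo 20 min RT, luminescence read. AC50 by standard Hill fit.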

[2] = Cellular Toxicity (caspase-3) Jurkat (AID 655); conditions: Jurkat caspase-3 activation, luminescence, DMSO = 0%, tamoxifen = 100%; at 92.2 µM (top of the series);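 further: cells exposed to compound for 16 h at 37 °C before reading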
In short: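 Luminescent caspase-3/7 readout (aminoluciferin substrate cleavage) in human T-cell leukemia Jurkat cells after 16 hr compound exposure. Concentration-response normalized to DMSO and 100 uM tamoxifen; AC50 by standard Hill equation.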

[3] = Cell Viability - LYMP2-001 (AID 921);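 further: 0% = DMSO only and full inhibition = tetraoctylammonium bromide control wells; nearly all actives have a fitted effect of over 70% in size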
In short: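 CellTiter-Glo luminescence (intracellular ATP) after 24 hr compound exposure at 37 C, 2500 lymphoblastoid cells/well in complete medium. AC50 fitted with standard Hill equation; tetraoctylammonium bromide positive control.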

[4] = Cell Viability - LYMP1-003 - Assay at 24 hr (AID 963);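 further: plate controls were DMSO only for no effect and tetraoctylammonium bromide positive control for full effect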
In short: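 Human lymphoblastoid LYMP1-003 cells, 2500/well, treated 24 h at 37 C in complete medium. Viability read as intracellular ATP by CellTiter-Glo luminescence after 30 min at room temperature; AC50 from Hill-equation fits of qHTS concentration-response.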

[5] = Cell Viability - LYMP2-004 (AID 966);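 further: plate controls were DMSO only for no effect and tetraoctylammonium bromide control for full effect; nearly all actives have a fitted effect of over 65% in size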
In short: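 Lymphoblastoid LYMP2-004 cells, 2500 per well, were preincubated for 5 hr and then treated with compound for 24 h at 37 C in complete medium. Viability was read as cellular ATP by CellTiter-Glo luminescence, and AC50 values were taken from Hill fits to concentration-response data.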

[6] = Cell Viability - LYMP2-005 (AID 967);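 further: plate controls were DMSO only for no effect and 92 µM tetraoctylammonium bromide control for full effect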
In short: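 Steps: seed 2500 LYMP2-005 cells/well, incubate 5 h at 37 C, add compound, incubate 24 h at 37 C, add CellTiter-Glo, wait 30 min at RT, read luminescence. Concentration-response data fitted to Hill equation for AC50.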

[7] = Cell Viability - LYMP2-019 (AID 973);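 further: 0% = DMSO alone and full effect = 92 µM tetraoctylammonium bromide; nearly all actives have a fitted effect of over 55% in size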
In short: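 Human lymphoblastoid LYMP2-019 cells (2500/well) preincubated 5 h at 37 C, then treated 24 h at 37 C in complete medium. Viability by CellTiter-Glo ATP luminescence after 30 min at room temperature; AC50 from Hill fits.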

[8] = Cell Viability - LYMP2-021 (AID 974);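 further: compound exposure lasts 24 hours at 37 °C; on the % scale 0 is the no-effect control and ±100 the full control effect; nearly all actives have a fitted effect of over 55% in size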
In short: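 Human lymphoblastoid LYMP2-021 cells, 2500/well in complete medium, treated 24 hours at 37 C. Intracellular ATP by CellTiter-Glo luminescence (30 min, RT); AC50 from Hill fits of concentration-response.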

[9] = Cell Viability - LYMP2-023 (AID 975);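 further: cellular ATP measured by luciferase luminescence as viability proxy; plate controls were DMSO only for no effect and 92 µM tetraoctylammonium bromide control for full effect; nearly all actives have a fitted effect of over 55% in size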
In short: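 LYMP2-023 human lymphoblastoid cells, 2500/well, preincubated 5 hr at 37 C, then compound-treated 24 hr at 37 C in complete medium. CellTiter-Glo luminescence (ATP) after 30 min at room temperature; AC50 from Hill-equation fits; tetraoctylammonium bromide positive control.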

[10] = Cell Viability - LYMP2-025 (AID 976);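 further: plate controls were DMSO only for no effect and tetraoctylammonium bromide control for full effect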
In short: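 Human lymphoblastoid LYMP2-025 cells, 2500/well, exposed 24 h at 37 C in complete medium in 1536-well qHTS. Viability as cellular ATP by CellTiter-Glo luminescence; AC50 from Hill fits of concentration-response data.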

[11] = Cell Viability - LYMP2-002 (AID 977);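 further: compound exposure lasted 24 h at 37 °C; plate controls were DMSO only for no effect and 92 µM tetraoctylammonium bromide for full effect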
In short: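 Human lymphoblastoid LYMP2-002 cells, 2500 per well, exposed to compounds for 24 h at 37 C in complete medium; viability read as intracellular ATP by CellTiter-Glo luminescence, AC50 from Hill fits.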

[12] = Cell Viability - LYMP2-006 (AID 978); further: on the % scale 0 is the no-effect control and ±100 the full control effect; nearly all actives have a fitted effect of over 60% in size
In short: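 qHTS, 1536-well; 2500 cells/well, 5 hr 37 C; cpd 24 hr 37 C; CellTiter-Glo 30 min RT; luminescence. Tetraoctylammonium bromide pos. ctrl. AC50 via Hill eqn.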

[13] = Cell Viability - LYMP2-014 (AID 983);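 further: plate controls were DMSO only for no effect and 92 µM tetraoctylammonium bromide for full effect; nearly all actives have a fitted effect of over 50% in size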
In short: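 LYMP2-014 human lymphoblastoid cells, 2500/well, treated 24 h at 37 C in complete medium; viability by CellTiter-Glo ATP luminescence after 30 min at room temperature. AC50 from Hill fits of qHTS concentration-response; tetraoctylammonium bromide positive control.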

[14] = Cell Viability - LYMP2-016 (AID 984); further: on the % scale 0 is the no-effect control and ±100 the full control effect; nearly all actives have a fitted effect of over 55% in size
In short: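 qHTS, 1536-well: 2500 LYMP2-016 cells/well, 5 hr 37 C, compound added, 24 hr 37 C, CellTiter-Glo 30 min RT, luminescence. Tetraoctylammonium bromide positive control. AC50 via Hill fit.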

[15] = Cell Viability - LYMP2-026 (AID 989); further: on the % scale 0 is the no-effect control and ±100 the full control effect; nearly all actives have a fitted effect of over 50% in size
In short: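 Human lymphoblastoid LYMP2-026 cells, 2500/well, exposed to compound 24 h at 37 C in complete medium. Viability as intracellular ATP by CellTiter-Glo luminescence; AC50 from Hill fits of qHTS concentration-response.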

[16] = Cell Viability - LYMP1-002 - Assay at 24 hr (AID 993); further: on the % scale 0 is the no-effect control and ±100 the full control effect
In short: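 Human lymphoblastoid LYMP1-002 cells (2500/well) treated 24 h at 37 °C; viability as intracellular ATP by CellTiter-Glo luminescence. Tetraoctylammonium bromide as positive control; AC50 from Hill-equation fits of qHTS concentration-response.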

[17] = biological target: Thyroid hormone receptor beta (Homo sapiens) (UniProt P10828); assay: qHTS assay for small molecule agonists of thyroid hormone receptor beta signaling (AID 588545; calls by dose curve)
In short: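 Agonist-mode beta-lactamase reporter assay, HEK 293 cells, 2% charcoal/dextran FBS; cells plated 4 hrs, compound 18 hrs at 37 C, CCF4 2 hrs RT. Normalized to 10 nM T3 (100%) and DMSO (0%); Hill fit gives EC50, efficacy.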

[18] = biological target: Retinoic acid receptor RXR-alpha (Homo sapiens) (UniProt P19793); assay: qHTS assay for small molecule antagonists of retinoid X receptor alpha signaling (AID 588546; active means well fitted inhibition curve with a large enough effect in the signal ratio, with a control signal flat, not every such curve was filed as active; the % refers to the signal ratio;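 further: cells stimulated with 9-cis-retinoic acid as agonist; on the % scale 0 is the no-effect control and ±100 the full control effect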); conditions: HEK293T RXRa-UAS-bla, beta-lactamase ratio, antagonist mode
In short: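 Beta-lactamase reporter inhibition, read as CCF4 fluorescence ratio (ex 405, em 460/530 nm) after 2 h at RT. HEK293T UAS-bla cells, 2500/well, were stimulated with 9-cis-RA at 500 or 100 nM final alongside test compound for 18 h at 37 C.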

[19] = biological target: Voltage-gated inwardly rectifying potassium channel KCNH2 (Homo sapiens) (UniProt Q12809); assay: qHTS Assay for Small Molecule Inhibitors of the Human hERG Channel Activity (AID 588834);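 further: top concentration of the series differs between compounds; on the % scale 0 is the no-effect control and ±100 the full control effect; lower thallium flux fluorescence means stronger hERG block; nearly all actives have a fitted effect of over 50% in size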
In short: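 Concentration-response qHTS measuring drop in thallium-sensitive dye signal. U2OS cells carrying BacMam hERG; compound exposure ~10 min, then stimulation buffer and 2 min read at 1 sec intervals.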

[20] = qHTS assay for small molecule agonists of the antioxidant response element (ARE) signaling pathway measured by Nrf2-dependant transcriptional activity - cell viability counter screen (AID 720653; active means well fitted curve in the direction sought with a large enough effect in the repeat runs; an effect the other way counts as inactive or inconclusive; further: on the % scale 0 is the no-effect control and ±100 the full control effect); conditions: ARE-bla HepG2 viability, CellTiter-Glo ATP luminescence, 16 h; max response: active compounds read low
In short: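 ARE-bla HepG2 cells treated with compounds for 16 h at 37C; this counter screen measures viability as intracellular ATP by CellTiter-Glo luminescence after 30 min at room temperature.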

Sequence of Voltage-gated inwardly rectifying potassium channel KCNH2 (Homo sapiens) (Q12809 whole entry, looked up): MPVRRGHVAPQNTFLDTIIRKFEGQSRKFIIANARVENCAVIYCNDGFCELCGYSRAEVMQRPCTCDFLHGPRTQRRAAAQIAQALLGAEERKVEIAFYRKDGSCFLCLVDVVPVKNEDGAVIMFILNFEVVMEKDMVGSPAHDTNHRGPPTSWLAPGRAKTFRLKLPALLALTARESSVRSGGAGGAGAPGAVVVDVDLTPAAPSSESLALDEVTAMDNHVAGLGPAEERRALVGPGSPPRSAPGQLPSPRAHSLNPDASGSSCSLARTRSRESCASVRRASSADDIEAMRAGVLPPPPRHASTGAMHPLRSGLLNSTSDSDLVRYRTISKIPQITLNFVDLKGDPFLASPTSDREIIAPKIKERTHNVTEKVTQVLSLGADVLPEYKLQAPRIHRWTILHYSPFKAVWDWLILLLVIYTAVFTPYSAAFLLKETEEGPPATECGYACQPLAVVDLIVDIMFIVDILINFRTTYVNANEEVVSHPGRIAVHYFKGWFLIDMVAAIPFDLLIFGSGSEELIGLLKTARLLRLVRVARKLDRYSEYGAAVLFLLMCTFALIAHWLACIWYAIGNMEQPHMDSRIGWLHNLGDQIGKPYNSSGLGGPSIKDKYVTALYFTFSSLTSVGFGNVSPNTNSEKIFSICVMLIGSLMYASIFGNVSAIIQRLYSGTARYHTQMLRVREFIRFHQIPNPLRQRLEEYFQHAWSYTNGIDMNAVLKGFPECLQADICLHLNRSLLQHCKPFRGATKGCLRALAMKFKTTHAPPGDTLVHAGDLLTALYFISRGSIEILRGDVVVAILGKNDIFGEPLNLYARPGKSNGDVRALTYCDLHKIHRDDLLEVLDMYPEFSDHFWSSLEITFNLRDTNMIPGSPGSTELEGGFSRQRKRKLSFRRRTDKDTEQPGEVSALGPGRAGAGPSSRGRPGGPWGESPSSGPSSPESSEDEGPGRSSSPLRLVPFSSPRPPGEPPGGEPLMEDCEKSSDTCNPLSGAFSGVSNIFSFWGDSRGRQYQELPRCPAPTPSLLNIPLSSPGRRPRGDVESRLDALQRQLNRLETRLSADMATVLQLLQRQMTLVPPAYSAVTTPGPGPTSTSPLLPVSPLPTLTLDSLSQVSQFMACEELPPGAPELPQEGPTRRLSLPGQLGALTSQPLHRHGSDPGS
Sequence of Retinoic acid receptor RXR-alpha (Homo sapiens) (P19793 whole entry, looked up): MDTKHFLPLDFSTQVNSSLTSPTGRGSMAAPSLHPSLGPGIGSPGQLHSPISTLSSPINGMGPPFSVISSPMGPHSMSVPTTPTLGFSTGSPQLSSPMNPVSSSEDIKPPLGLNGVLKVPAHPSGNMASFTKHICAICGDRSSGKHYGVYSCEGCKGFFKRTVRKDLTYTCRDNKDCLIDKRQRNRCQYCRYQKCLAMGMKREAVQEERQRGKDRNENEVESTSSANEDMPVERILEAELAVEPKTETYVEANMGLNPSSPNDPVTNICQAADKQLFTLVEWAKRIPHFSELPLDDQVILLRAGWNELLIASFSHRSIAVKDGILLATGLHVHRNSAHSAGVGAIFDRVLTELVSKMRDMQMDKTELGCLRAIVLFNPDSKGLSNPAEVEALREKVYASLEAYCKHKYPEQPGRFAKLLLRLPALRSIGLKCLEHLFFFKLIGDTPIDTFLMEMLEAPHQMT
Sequence of Thyroid hormone receptor beta (Homo sapiens) (P10828 whole entry, looked up): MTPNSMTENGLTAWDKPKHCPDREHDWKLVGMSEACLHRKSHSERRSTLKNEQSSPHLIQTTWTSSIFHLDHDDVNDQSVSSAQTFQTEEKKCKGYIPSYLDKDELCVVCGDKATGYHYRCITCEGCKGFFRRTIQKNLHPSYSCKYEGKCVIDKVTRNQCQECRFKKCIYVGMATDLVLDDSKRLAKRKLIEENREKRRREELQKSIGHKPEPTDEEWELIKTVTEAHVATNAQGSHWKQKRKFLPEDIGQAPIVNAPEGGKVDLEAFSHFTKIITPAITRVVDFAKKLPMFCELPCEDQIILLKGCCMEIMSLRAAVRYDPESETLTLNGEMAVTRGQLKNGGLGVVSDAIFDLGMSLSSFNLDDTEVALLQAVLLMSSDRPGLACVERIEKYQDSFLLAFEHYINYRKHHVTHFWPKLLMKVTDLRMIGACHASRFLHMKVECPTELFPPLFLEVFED

Cc1ccc([N+](=O)[O-])cc1N
inactive: activity change, negative = cytotoxicity [1] -8.34% | caspase-3 activation [2] -0.45% | Potency [3] | Potency [4] | Potency [5] | Potency [6] | Potency [7] | Potency [8] | Potency [9] | Potency [10] | Potency [11] | Potency [12] | Potency [13] | Potency [14] | Potency [15] | Potency [16] | outcome [17] | max response [18] -2.87% and -11.4% | Potency [19] | max response [20] -2.84% and 7.73%

CC1(C)CC(N=C=O)CC(C)(CN=C=O)C1 (stereo not drawn)
inactive: activity change, negative = cytotoxicity [1] 13.5% | caspase-3 activation [2] 0.941% | Potency [3] | Potency [4] | Potency [5] | Potency [6] | Potency [7] | Potency [8] | Potency [9] | Potency [10] | Potency [11] | Potency [12] | Potency [13] | Potency [14] | Potency [15] | Potency [16] | outcome [17] | max response [18] 12.5% and -8% | Potency [19] | max response [20] 6.59% and -15.1%

ClCCCl
inactive: activity change, negative = cytotoxicity [1] -0.883% | caspase-3 activation [2] 2.03% | Potency [3] | Potency [4] | Potency [5] | Potency [6] | Potency [7] | Potency [8] | Potency [9] | Potency [10] | Potency [11] | Potency [12] | Potency [13] | Potency [14] | Potency [15] | Potency [16] | outcome [17] | max response [18] -2.31% and -1.04% and -10.6% | Potency [19] | max response [20] 20.3% and 6% and -12.9%

COC(=O)CCCCC(=O)OC
inactive: activity change, negative = cytotoxicity [1] 5.83% | caspase-3 activation [2] 2.55% | Potency [3] | Potency [4] | Potency [6] | Potency [7] | Potency [8] | Potency [9] | Potency [10] | Potency [11] | Potency [12] | Potency [13] | Potency [14] | Potency [15] | Potency [16] | outcome [17] | max response [18] -2.55% and -9.27% and -5.71% | Potency [19] | max response [20] -2.58% and 2.67% and 6.18%

O=C(/C=C/c1ccc(O)c(O)c1)O[C@@H](C(=O)O)[C@@H](OC(=O)/C=C/c1ccc(O)c(O)c1)C(=O)O
inactive: activity change, negative = cytotoxicity [1] -5.23% | caspase-3 activation [2] 1.83% | Potency [3] | Potency [4] | Potency [5] | Potency [6] | Potency [7] | Potency [8] | Potency [9] | Potency [10] | Potency [11] | Potency [12] | Potency [13] | Potency [14] | Potency [15] | Potency [16] | outcome [17] | max response [18] 13% | Potency [19] | max response [20] 27.4%

OCCNCCO
inactive: activity change, negative = cytotoxicity [1] -1.22% | caspase-3 activation [2] 2.36% | Potency [3] | Potency [4] | Potency [5] | Potency [6] | Potency [7] | Potency [8] | Potency [9] | Potency [10] | Potency [11] | Potency [12] | Potency [13] | Potency [14] | Potency [15] | Potency [16] | max response [18] -2.15% and -2.6% | Potency [19] | max response [20] 2.63% and -10.1%

CC(C)=CCCC(C)CCO (stereo not drawn)
inactive: activity change, negative = cytotoxicity [1] -2.53% | caspase-3 activation [2] 2.37% | Potency [3] | Potency [4] | Potency [5] | Potency [6] | Potency [7] | Potency [8] | Potency [9] | Potency [10] | Potency [11] | Potency [12] | Potency [13] | Potency [14] | Potency [15] | Potency [16] | outcome [17] | max response [18] -7.24% and 2.51% | Potency [19] | max response [20] -2.24% and -1.77%
